# Measurements reported in PubChem BioAssay (NCATS).
# Results filed as inconclusive are left out. Calls of active or inactive are those of the source. Calls follow the shape of the dose curve; as a rule, active = well fitted curve in the direction sought with a large enough effect; inconclusive = small, poorly fitted or top-dose-only effect, or another doubt; inactive = no such curve, though single readings can be large; an effect the other way counts as inactive or inconclusive.
# Key:
# [1] = qHTS of pediatric cancer cell lines to identify multiple opportunities for drug repurposing: Primary screen for SK-N-SH cells (AID 1347098); also: nearly all actives have a fitted effect of over 65% in size
# Procedure, shortened: (§1)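 Cells (500-1,000/well) rested 5 h, then received compounds for 48 h; metabolically active cells were measured by CellTiter-Glo luminescence. Final concentrations spanned up to 46 µM (MIPE, 11-point) or 0.59 nM-46 µM (NPC, 8-point) in primary screens, 11-point in follow-ups.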
# [2] = qHTS of pediatric cancer cell lines to identify multiple opportunities for drug repurposing: Primary screen for NB1643 cells (AID 1347099); also: nearly all actives have a fitted effect of over 50% in size
# Procedure, shortened: (§2)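 Cells seeded at 500-1,000 cells/well in growth media, rested 5 hours at 37 degrees C, 5% CO2, then dosed; MIPE compounds at 11-point (from 0.78 nM) and NPC at 8-point (from 0.59 nM) final concentrations. Viability by CellTiter-Glo luminescence after 48 hours.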
# [3] = qHTS of pediatric cancer cell lines to identify multiple opportunities for drug repurposing: Primary screen for LAN-5 cells (AID 1347100)
# Procedure, shortened: (§3)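 Cells (500-1,000/well) in growth media were settled 5 h at 37 degrees C, then given compounds for 48 h. Viability was read as CellTiter-Glo luminescence. Primary runs used MIPE at 11 points (0.78 nM-46 µM) and NPC at 8 points (0.59 nM-46 µM); follow-ups used 11 points.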
# [4] = qHTS of pediatric cancer cell lines to identify multiple opportunities for drug repurposing: Primary screen for Rh18 cells (AID 1347102); also: nearly all actives have a fitted effect of over 65% in size
# Procedure, shortened: as §3
# [5] = qHTS of pediatric cancer cell lines to identify multiple opportunities for drug repurposing: Primary screen for RD cells (AID 1347104); also: nearly all actives have a fitted effect of over 55% in size
# Procedure, shortened: as §2
# [6] = qHTS of pediatric cancer cell lines to identify multiple opportunities for drug repurposing: Primary screen for MG 63 (6-TG R) cells (AID 1347105); also: nearly all actives have a fitted effect of over 50% in size
# Procedure, shortened: as §2
# [7] = qHTS of pediatric cancer cell lines to identify multiple opportunities for drug repurposing: Primary screen for Rh30 cells (AID 1347107); also: nearly all actives have a fitted effect of over 75% in size
# Procedure, shortened: as §3
# [8] = qHTS of pediatric cancer cell lines to identify multiple opportunities for drug repurposing: Primary screen for Rh41 cells (AID 1347108); also: nearly all actives have a fitted effect of over 70% in size
# Procedure, shortened: as §2
# [9] = qHTS of pediatric cancer cell lines to identify multiple opportunities for drug repurposing: Confirmatory screen for NB1643 cells (AID 1347109); also: nearly all actives have a fitted effect of over 45% in size
# Procedure, shortened: as §3
# [10] = qHTS of pediatric cancer cell lines to identify multiple opportunities for drug repurposing: Confirmatory screen for A673 cells (AID 1347110);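 also: cells exposed to compound for 48 h before the viability read; nearly all actives have a fitted effect of over 65% in size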
# Procedure, shortened: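 A673 cells seeded at 500-1,000 cells/well, rested 5 h, then dosed; primary MIPE 11-point (0.78 nM to 46 µM), NPC (0.59 nM to 46 µM); confirmatory 11-point. CellTiter-Glo luminescence after 48 h.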
# [11] = qHTS of pediatric cancer cell lines to identify multiple opportunities for drug repurposing: Confirmatory screen for SK-N-MC cells (AID 1347111);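 also: cells exposed to compound for 48 h before the readout; nearly all actives have a fitted effect of over 70% in size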
# Procedure, shortened: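 Metabolically active cells were quantified by ATP-dependent luminescence (CellTiter-Glo, 15 min at room temperature) following 48 h treatment. Cells had been plated at 500-1,000 per well and settled for 5 h beforehand.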
# [12] = qHTS of pediatric cancer cell lines to identify multiple opportunities for drug repurposing: Confirmatory screen for BT-12 cells (AID 1347112); also: nearly all actives have a fitted effect of over 55% in size
# Procedure, shortened: as §3
# [13] = qHTS of pediatric cancer cell lines to identify multiple opportunities for drug repurposing: Confirmatory screen for LAN-5 cells (AID 1347113); also: nearly all actives have a fitted effect of over 65% in size
# Procedure, shortened: as §3
# [14] = qHTS of pediatric cancer cell lines to identify multiple opportunities for drug repurposing: Confirmatory screen for NB-EBc1 cells (AID 1347115);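 also: cells exposed to compound for 48 h before the viability read; nearly all actives have a fitted effect of over 45% in size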
# Procedure, shortened: as §3
# [15] = qHTS of pediatric cancer cell lines to identify multiple opportunities for drug repurposing: Confirmatory screen for SJ-GBM2 cells (AID 1347116); also: nearly all actives have a fitted effect of over 60% in size
# Procedure, shortened: (§4)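 Viability measured as metabolically active cells via CellTiter-Glo luminescence following 48 hours of compound exposure, 11-point dilutions in confirmatory testing. 500-1,000 cells/well plated 5 hours before dosing; controls were DMSO and 2.3 µM bortezomib.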
# [16] = qHTS of pediatric cancer cell lines to identify multiple opportunities for drug repurposing: Confirmatory screen for BT-37 cells (AID 1347117); also: nearly all actives have a fitted effect of over 55% in size
# Procedure, shortened: as §3
# [17] = qHTS of pediatric cancer cell lines to identify multiple opportunities for drug repurposing: Primary screen for control Hh wild type fibroblast cells (AID 1347106); also: nearly all actives have a fitted effect of over 55% in size
# Procedure, shortened: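 Viability after 48 h compound treatment at 37C, 500-1,000 cells/well, read as ATP luminescence with CellTiter-Glo. Primary screens used 11-point (MIPE, 0.78 nM-46 µM) or 8-point (NPC, 0.59 nM-46 µM) final concentrations; follow-up screens used 11-point dilutions.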
# [18] = qHTS of pediatric cancer cell lines to identify multiple opportunities for drug repurposing: Primary screen for OHS-50 cells (AID 1347103); also: nearly all actives have a fitted effect of over 40% in size
# Procedure, shortened: as §1
# [19] = qHTS of pediatric cancer cell lines to identify multiple opportunities for drug repurposing: Confirmatory screen for DAOY cells (AID 1347114); also: nearly all actives have a fitted effect of over 65% in size
# Procedure, shortened: as §4
# Potency is read from the fitted curve at half-maximal effect.
SMILES,Potency [1],Potency [2],Potency [3],Potency [4],Potency [5],Potency [6],Potency [7],Potency [8],Potency [9],Potency [10],Potency [11],Potency [12],Potency [13],Potency [14],Potency [15],Potency [16],Potency [17],Potency [18],Potency [19]
C#Cc1cccc(Nc2ncnc3cc(OC)c(OCCCCCCC(=O)NO)cc23)c1,121 nM (active),74.3 nM (active),332 nM (active),469 nM (active),187 nM (active),118 nM (active),11800 nM (active),372 nM (active),955 nM (active),2400 nM (active),603 nM (active),5370 nM (active),676 nM (active),1700 nM (active),1910 nM (active),759 nM (active),,,
C=CC(=O)N1CCC[C@@H](n2nc(-c3ccc(Oc4ccccc4)cc3)c3c(N)ncnc32)C1,12100 nM (active),2350 nM (active),16600 nM (active),18700 nM (active),33200 nM (active),,11800 nM (active),,,,5850 nM (active),inactive,,9270 nM (active),inactive,,inactive,,
CC(C)(C)c1cc(C(C)(C)C)c(NC(=O)c2c[nH]c3ccccc3c2=O)cc1O,inactive,inactive,inactive,inactive,inactive,inactive,inactive,,,,14700 nM (active),,,16500 nM (active),,,inactive,inactive,
C[C@]1(CO)CN(c2cc(C(=O)Nc3ccc4c(c3)-c3c(c(C(N)=O)nn3-c3ccc(F)cc3)CC4)c(Cl)cn2)C[C@@]1(C)CO,19200 nM (active),5900 nM (active),5260 nM (active),18700 nM (active),,9350 nM (active),,,,,,,,,,,,10900 nM (active),
Cc1[nH]c2ccccc2c1CCNCc1ccc(C=CC(=O)NO)cc1,271 nM (active),187 nM (active),105 nM (active),93.5 nM (active),372 nM (active),,,235 nM (active),117 nM (active),329 nM (active),82.7 nM (active),737 nM (active),261 nM (active),369 nM (active),inactive,165 nM (active),1870 nM (active),153 nM (active),
O=c1c2ccccc2nc2n1CCc1c-2[nH]c2ccccc12,inactive,inactive,inactive,,inactive,inactive,inactive,inactive,,,,,,,,,inactive,inactive,
O=C(C=Cc1cccc(S(=O)(=O)Nc2ccccc2)c1)NO,6220 nM (active),679 nM (active),1210 nM (active),1910 nM (active),9590 nM (active),6790 nM (active),,6790 nM (active),1350 nM (active),6030 nM (active),1510 nM (active),38000 nM (active),1700 nM (active),2140 nM (active),2140 nM (active),1700 nM (active),,3950 nM (active),19100 nM (active)
Nc1nccc(Oc2ccc(NC(=O)c3c[nH]cc(-c4ccc(F)cc4)c3=O)cc2F)c1Cl,6810 nM (active),14800 nM (active),1180 nM (active),18700 nM (active),26400 nM (active),18700 nM (active),inactive,18700 nM (active),,,,,,,,,inactive,,
CC1(C)CC(=O)c2c(C(F)(F)F)nn(-c3ccc(C(N)=O)c(NC4CCC(OC(=O)CN)CC4)c3)c2C1 (configuration not stated),482 nM (active),235 nM (active),187 nM (active),418 nM (active),,,,372 nM (active),,,,,,,,,,306 nM (active),
CC(C)c1cc(-c2n[nH]c(=O)n2-c2ccc3c(ccn3C)c2)c(O)cc1O,242 nM (active),66.2 nM (active),66.2 nM (active),83.3 nM (active),59 nM (active),,inactive,,,18500 nM (active),inactive,,inactive,inactive,inactive,inactive,,153 nM (active),
Cc1cc(CN2CCN(c3c(Br)cnc4nc(-c5ccc(N6CCN(C)CC6)cc5)[nH]c34)CC2)no1,21500 nM (active),16600 nM (active),418 nM (active),20900 nM (active),26400 nM (active),18700 nM (active),,5900 nM (active),,,,,,,,,inactive,30600 nM (active),
Cc1ccc(NC(=O)C2(c3ccc4c(c3)OC(F)(F)O4)CC2)nc1-c1cccc(C(=O)O)c1,136 nM (active),33.2 nM (active),83.3 nM (active),833 nM (active),74.3 nM (active),148 nM (active),inactive,296 nM (active),inactive,inactive,inactive,10400 nM (active),,inactive,,inactive,,54.4 nM (active),
Cc1ccc(S(=O)(=O)Nc2cc(Cl)ccc2C(=O)Nc2nc(-c3ccccc3)cs2)cc1,inactive,3720 nM (active),9350 nM (active),inactive,,9350 nM (active),inactive,18700 nM (active),,,,,,,,,inactive,8630 nM (active),
